This is an account of results in PubChem BioAssay (EPA / NIEHS).

Molecules are shown by their SMILES. Several values for one entry are separate records, joined by “and”; a condition that tells them apart may be missing. Equal values may be shown once. Results filed as inconclusive are left out. A structure can be active in one record and inactive in another. Activity calls are given as the source filed them. The calls were made as follows: active = hit-call score of the fitted dose curve at least 0.9, where 1 is the maximum; inconclusive = response in the unintended direction; inactive = score below 0.9.

The target of this assay is Cellular tumor antigen p53 (Homo sapiens) (UniProt P04637). As to the kind of experiment: TOX21_p53_BLA_p4_ratio: Tox21 HCT-116 p53 Agonism Beta-lactamase Assay, Ratio, Phase 4 (AID 2283601). From the text: TOX21_p53_BLA_p4 is a cell-based, single-readout assay that uses HCT116, a human intestinal cell line, […] in a 1536-well plate.TOX21_p53_BLA_p4_ratio is an assay readout measuring reporter gene via receptor activity and designed using inducible reporter (beta lactamase induction) detected with GAL4 b-lactamase reporter gene. The signal is derived from the ratio of cleaved (ch2) to uncleaved (ch1)reporter gene substrate used as the measure of target activity.Data from the assay component TOX21_p53_BLA_p4_ratio was analyzed into 1 assay endpoint. This assay endpoint, TOX21_p53_BLA_p4_ratio, was analyzed in the positive analysis fitting direction relative to DMSO as the negative control and baseline of activity. Using a type of inducible reporter, gain-of-signal activity can be used to understand changes in the reporter gene as they relate to the gene TP53. Furthermore, this assay endpoint can be referred to as a primary readout, because this assay has produced multiple assay endpoints where this ratio serves a reporter gene function to understand target activity. To generalize the intended target to other relatable targets, this assay endpoint is annotated to the DNA binding intended target family, where the subfamily is tumor suppressor.
Cellular tumor antigen p53 (Homo sapiens), sequence (P04637 whole entry, looked up, the tested form may be a part): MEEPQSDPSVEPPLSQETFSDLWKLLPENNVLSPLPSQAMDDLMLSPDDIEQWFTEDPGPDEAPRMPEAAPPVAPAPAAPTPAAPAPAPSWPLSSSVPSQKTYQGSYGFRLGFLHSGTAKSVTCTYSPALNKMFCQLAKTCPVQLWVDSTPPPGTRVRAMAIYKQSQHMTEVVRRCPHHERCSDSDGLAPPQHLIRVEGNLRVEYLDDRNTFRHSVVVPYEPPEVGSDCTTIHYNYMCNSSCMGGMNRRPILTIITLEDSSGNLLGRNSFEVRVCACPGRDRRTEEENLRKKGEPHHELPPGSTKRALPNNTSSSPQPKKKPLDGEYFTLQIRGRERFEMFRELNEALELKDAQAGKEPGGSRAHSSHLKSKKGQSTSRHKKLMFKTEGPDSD
Thawing Method: Place 14 mL of pre-warmed thaw medium into a 15 mL of conical tub. Remove the vial of cells to be thawed from liquid nitrogen and thaw rapidly by placing at 37C in a water bath with gentle agitation for 1-2 minutes. Decontaminate the vial by wiping with 70% ethanol before opening in a biological safety cabinet. Transfer the vial contents drop-wise into 14 mL of thaw medium in a sterile 15-mL conical tub. Centrifuge cells at 900 rpm for 4 minutes and resuspend in thaw medium. Transfer contents to the T75 tissue culture flask containing Thaw Medium and place flask in a humidified 37C/5% CO2 incubator. Switch to growth medium at first passage.Propagation Method: Aspirate medium, rinse once in DPBS, add 0.25% Trypsin/EDTA and swirl to coat the cell evenly. Add an equal volume of Growth Medium to inactivate Trypsin after 2-3 minutes incubation at 37C. Centrifuge cells at 900 rpm for 4 minutes and resuspend in growth medium. Cell should be passage or fed at least twice a week.Assay Protocol: Harvest cells from culture in growth medium and resuspend in assay medium. 2.2 Dispense 4000 cells/5 uL/well into 1536-well black/clear bottom plates using a Multidrop dispenser. After the cells were incubated at 37C for 5 hours, 23 nL of compounds dissolved in DMSO were transferred to the assay plate by a PinTool resulting in a 217-fold dilution. Incubate the plates for 16 hours at 37C, 5% CO2. Add 1 uL of 6X LiveBLAzer FRET B/G (CCF4-AM) Substrate Mixture to each well using a BioRAPTR dispenser and incubate the plates at room temperature for 2 hours. Measure fluorescence intensity at 460 and 530 nm emission and 405 nm excitation by an Envision detector. Data is expressed as the ratio of 460nm/530nm emissions. Add 4 uL of Cell-titer Glo to each well using BioRAPTR and incubate the plates at room temperature for 2 hours. Measure fluorescence intensity by a VewLux plate reader.
The term AC50 denotes the concentration at which the activity in the assay is half-maximal. Turning to `O=Nc1ccc(Nc2ccccc2)cc1`, the AC50 was 76.2 µM (active) and 63 µM (active).
`CO[Si](C)(OC)c1ccccc1`: the outcome was inactive.
The same measure, in the same setting: the value for `CCCCC/C=C/C=C/C=O` was “inactive”; that for `Nc1cc([N+](=O)[O-])ccc1O` was “inactive”.
As to `CCCc1ccccc1O`, the outcome was inactive.
Regarding `O=C1C(c2[nH]c3ccc(S(=O)(=O)O)cc3c2O)=Nc2ccc(S(=O)(=O)O)cc21`, the outcome was inactive.
Same read-out and setting: the value for `CC[C@]12CCCN3CCc4c(n(c5ccccc45)[C@@](O)(C(=O)OC)C1)[C@@H]32` was “inactive”.
Turning to `CCCc1c(OCCCOc2ccc(OCC(=O)O)cc2)ccc(C(C)=O)c1O`, the AC50 was 69.2 µM (active).
On to `COc1cccc(OC)c1`, for which the outcome was inactive.
Consider `CCCCCCCCC`, for which the result was inactive.
With `Cc1ncc([N+](=O)[O-])n1C`, the outcome was inactive.
For `O=C(O)c1cccc([N+](=O)[O-])c1`, the result was inactive.
In the case of `CCCCCCCCCCCCN`, the outcome was inactive and the AC50 was 86.1 µM (active).
With `O=C1CCCCCCCCCCOCCCCO1`, the result was inactive.
On the same count and under the same terms, the same measure for `Sc1nc(S)nc(S)n1`: “inactive”.
The same measure, in the same setting: the value for `C=CCOc1nc(OCC=C)nc(OCC=C)n1` was “inactive”; that for `CC(C)=CCCC(C)=CCCC(C)=CCO` was “inactive”; that for `CN(C)CCOCCN(C)C` was “inactive”.
The same measure, in the same setting: the value for `C[C@H]1C[C@H]2[C@@H]3CCC4=CC(=O)C=C[C@]4(C)[C@@]3(F)[C@@H](O)C[C@]2(C)[C@@]1(O)C(=O)COP(=O)(O)O` was “inactive”; that for `O=C(O)CN(CCN(CC(=O)O)CC(=O)O)CCN(CC(=O)O)CC(=O)O` was “inactive”; that for `NCCCCCCN` was “inactive”.
For `CC(C)=CCCC(C)CC=O` (stereo not given), the result was inactive.
Regarding `COc1ccc(Nc2ccccc2)c(C)c1`, the outcome was inactive.
As for `COc1cc(C=O)ccc1OC(=O)C(C)C`, the result was inactive.
As for `O=C1c2ccccc2C(=O)N1SC1CCCCC1`, the AC50 is 76 µM (active) and the result was inactive.
Regarding `CC(CN1c2ccccc2Sc2ccccc21)N(C)C` (stereo not given), the outcome was inactive.
Same read-out and setting: the same measure for `CCCC/C=C\CCCCCCCCCC=O`: “inactive”; for `CC(=O)Nc1ccccc1O`: “inactive”.
Turning to `CN1[C@@H]2CC(OC(=O)[C@H](CO)c3ccccc3)C[C@H]1[C@@H]1O[C@@H]12` (stereo not given in full), the result was inactive.
As to `OCCOCCOCCOCCO`, the outcome was inactive.
Regarding `O=c1[nH]nnc2ccccc12`, the outcome was inactive.
As to `Cc1ccc(C(=O)c2cc(O)c(O)c([N+](=O)[O-])c2)cc1`, the outcome was inactive and the AC50 is 49.6 µM (active).
In the case of `O=C1OC2(c3cc(Br)c(O)c(Br)c3Oc3c2cc(Br)c(O)c3Br)c2c(Cl)c(Cl)c(Cl)c(Cl)c21`, the AC50 is 48.7 µM (active) and 26.5 µM (active).
Regarding `NCCOCCO`, the result was inactive.
On the same count and under the same terms, the same measure for `CCCCCCCCCCC(CO)CCCCCCCC` (stereo not given): “inactive”; for `CCCCO`: “inactive”.
Turning to `CC(C)[C@@H]1CC[C@@H](C)CC1=O`, the outcome was inactive.
